# Laboratory results: the supplement of paper PMC11537057
# Counter-ions that a name gives are not always drawn. ± gives the standard deviation of the averaged measurements. Whole data set: some 1,700 compounds, median “cell number in HSV-1-infected wells relative to infected DMSO wells (H2B-RFP signal)” near 100, cut for the highest 2% near 140. The full list was thinned out, with the highest values kept by preference.
# System: A549 infected with HSV-1
# Experiment: cell number in HSV-1-infected wells relative to infected DMSO wells (H2B-RFP signal); higher = more surviving cells (uninfected or antiviral-protected wells give about 200%; low = toxicity)
# Conditions: 10 µM; 48 h; MOI: 0.1
# Experimental: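 Selleck FDA-approved library (L1300) screened in duplicate at 10 µM on A549 H2B-mRuby cells in 384-well plates, infected with HSV-1 strain 17 YFP-ICP4 at MOI 0.1 one hour before drug addition. Imaged after 2 days at 37°C. Cell growth (H2B-RFP) and infection (ICP4-YFP) are expressed as % of DMSO-treated wells. Hits: growth >90% and infection <20% of DMSO.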
row,SMILES,cell number in HSV-1-infected wells [%]
1,Clc1ccc2c(c1)CCc1cccnc1C2=C1CCNCC1 [Desloratadine],116 ± 6.4
2,C[C@H](CCC(=O)O)[C@H]1CC[C@H]2[C@@H]3C(=O)C[C@@H]4CC(=O)CC[C@]4(C)[C@H]3CC(=O)[C@]12C [Dehydrocholic acid],89.8 ± 1.7
3,"COc1cc2c(cc1Cc1cccc(Cl)c1F)c(=O)c(C(=O)O)cn2[C@H](CO)C(C)C [Elvitegravir (GS-9137, JTK-303)]",105 ± 10
4,CCCc1ncc(C[n+]2ccccc2C)c(N)n1 [Amprolium HCl],105 ± 10
5,CC[C@H](C)[C@H](NC(=O)[C@@H]1CCCN1C(=O)CNC(=O)[C@H](Cc1ccccc1)NC(=O)[C@H](CC(N)=O)NC(=O)[C@H](CC(N)=O)NC(=O)[C@H](CO)NC(=O)[C@H](CO)NC(=O)[C@H](Cc1c[nH]cn1)NC(=O)[C@@H](NC(=O)[C@H](CC(C)C)NC(=O)[C@H](Cc1ccccc1)NC(=O)[C@H](CC(N)=O)NC(=O)[C@H](C)NC(=O)[C@H](CC(C)C)NC(=O)[C@H](CCCNC(=N)N)NC(=O)[C@H](CCC(N)=O)NC(=O)[C@@H](NC(=O)[C@H](C)NC(=O)[C@@H]1CSSC[C@H](NC(=O)[C@@H](N)CCCCN)C(=O)N[C@@H](CC(N)=O)C(=O)N[C@@H]([C@@H](C)O)C(=O)N[C@@H](C)C(=O)N[C@@H]([C@@H](C)O)C(=O)N1)[C@@H](C)O)C(C)C)C(=O)N[C@@H](CC(C)C)C(=O)N1CCC[C@H]1C(=O)N1CCC[C@H]1C(=O)N[C@H](C(=O)N[C@@H](CC(N)=O)C(=O)N[C@H](C(=O)NCC(=O)N[C@@H](CO)C(=O)N[C@@H](CC(N)=O)C(=O)N[C@H](C(=O)N[C@@H](Cc1ccc(O)cc1)C(N)=O)[C@@H](C)O)C(C)C)[C@@H](C)O [Pramlintide Acetate],134 ± 20
6,CC(C)[C@H](N)C(=O)OCC(CO)OCn1cnc2c(=O)[nH]c(N)nc21 (some centres not stated) [Valganciclovir HCl],207 ± 2.2
7,O=C(O)c1cccc(-c2noc(-c3ccccc3F)n2)c1 [Ataluren (PTC124)],116 ± 9.6
8,CN(C)CCOC(c1ccccc1)c1ccccc1 [Diphenhydramine HCl],102 ± 25
9,CN(C)CCOC(c1ccc(Cl)cc1)c1ccccn1 (configuration not stated) [CarbinoxaMine Maleate],148 ± 27
10,CN(C)CCC(c1ccc(Cl)cc1)c1ccccn1 (configuration not stated) [Chlorpheniramine Maleate],94.3 ± 16
11,CC1(C)S[C@@H]2[C@H](NC(=O)[C@H](C(=O)O)c3ccsc3)C(=O)N2[C@H]1C(=O)O [Ticarcillin sodium],95.4 ± 22
12,CC(C)(C)c1cc(C(C)(C)C)c(NC(=O)c2c[nH]c3ccccc3c2=O)cc1O [Ivacaftor (VX-770)],64.8 ± 7
